Among the data in PubChem BioAssay (NCI) are growth inhibition values, retold here.

Compounds without any hit were thinned out: in the full panel of roughly 79,000, 15% have a hit. Calls of active or inactive are those of the source. Cut-off read from the data, not from the text of the source: active = growth inhibition above about 70%; inactive = the rest.

One assay can be described thus: NCI Yeast Anticancer Drug Screen. Data for the rad50 strain (AID 155).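 Note: 0% = growth of vehicle-only cultures of the same strain.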 The following applies: S. cerevisiae rad50 strain growth inhibition; at 50.0 µM; stronger effect = higher value. In outline: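 Growth of the mutant yeast was measured after compound exposure and referenced to vehicle-treated cultures.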
In the case of `COc1ccc(C(=O)[O][Sn]([c]2ccccc2)([c]2ccccc2)[c]2ccccc2)c(OC)c1OC`, the growth inhibition was 98.7% (active).

Consider `CCC(CC)C1(C(=O)OCCN(CC)CC)CCCCC1`, for which the growth inhibition was 72.5% (active).

As for `O=C1OC(=O)C2C1C1C(c3ccccc3)=C(c3ccccc3)C2(O)C2C(=O)OC(=O)C12` (stereo not given), the growth inhibition is 76.2% (active).

For `C/C(=C/CC1CCC2C3=CCC4CC(O)CCC4(C)C3CCC12C)C(C)C(C)C` (stereo not given), the growth inhibition is 98% (active).

On to `CCC1(CC(=O)O)OCCc2c1[nH]c1c(C)c(Cl)ccc21` (stereo not given), for which the growth inhibition was 95.7% (active).

For `CN(C)CCCSc1c2ccccc2nc2cccc([N+](=O)[O-])c12`, the growth inhibition was 3.65% (inactive).

Consider `CC1OC(OP(=O)(OCc2ccccc2)OCc2ccccc2)C(OC(=O)c2ccccc2)C(OC(=O)c2ccccc2)C1I` (stereo not given), for which the growth inhibition was 86.1% (active).

For `C#CC(CC(C)CC(C)(C)C)NC` (stereo not given), the growth inhibition is 97.2% (active).

Consider `N#CCCN(CCC#N)Cc1cc(-c2ccccc2)ccc1O`, for which the growth inhibition was 87.5% (active).

As to `Cc1ccc(NC(=O)CCCC(=O)C(C#N)c2ccccc2C)cc1C` (stereo not given), the growth inhibition was -17.3% (inactive).

Consider `C[C@H]1CC[C@@H]2[C@@H](C)[C@H]3[C@H](C[C@H]4[C@@H]5CC=C6C[C@@H](O)CC[C@]6(C)[C@H]5CC[C@]34C)N2C1`, for which the growth inhibition was 58% (inactive).

With `Cc1nc(-c2ccc(N=Cc3ccc(N(CCOS(C)(=O)=O)CCOS(C)(=O)=O)cc3)cc2)cs1`, the growth inhibition was 46.5% (inactive).

Turning to `COc1ccc2nc3cccc([N+](=O)[O-])c3c(NCCO)c2c1`, the growth inhibition was 86.6% (active).

Consider `Oc1ccc(C2CCCCC2)cc1`, for which the growth inhibition was 85.5% (active).

Take `CCCCCc1cc(Cl)cc(Cl)c1O`: the growth inhibition was 60.1% (inactive).

On to `C=C1C(=O)OC2/C=C(\C(=O)O)CC/C=C(\C)CC(OC(=O)/C=C(\C)CC)C12` (stereo not given), for which the growth inhibition is 94% (active).

Consider `O/N=C(/Cc1nc2cc(Cl)c(Cl)cc2nc1C/C(=N/O)c1ccncc1)c1ccncc1`, for which the growth inhibition was 82.2% (active).

As to `Cc1cc(NC(=S)SCc2ccc3c(c2)OCO3)ccc1Br`, the growth inhibition is 89.7% (active).

`CN1C(=O)OC(C)(c2ccccc2)C1=O` (stereo not given): the growth inhibition was -14.7% (inactive).

Consider `O=C1c2ccccc2C(=O)c2c1cccc2[N+](=O)[O-]`, for which the growth inhibition is 90.9% (active).

Turning to `O=[N+]([O-])c1ccccc1Oc1ccc([N+](=O)[O-])c(C(F)(F)F)c1`, the growth inhibition is 80.1% (active).

Consider `Cc1ccc(O)c(N=Nc2ccc(Cl)cc2)c1`, for which the growth inhibition is -3.95% (inactive).

Turning to `CC(C)Cc1cc2c(cc1O)CCC1C2CC[C@@]2(C)C1CC[C@@H]2O` (stereo not given in full), the growth inhibition is 75.8% (active).

With `CCOC(=O)CC1(C)C(=O)CCCC1=O`, the growth inhibition is -3.7% (inactive).

Turning to `OC(c1cc(-c2ccc(Cl)cc2Cl)nc2ccccc12)C1CCCCN1` (stereo not given), the growth inhibition was 98.8% (active).

For the compound `COc1ccc(N=Cc2cc(Br)cc(Br)c2O)cc1.COc1ccc(N=Cc2cc(Br)cc(Br)c2O)cc1.[Co]`, the growth inhibition is 74% (active).

As to `Cc1ccc[n+](CC(=O)C2CCC3C4CC=C5CC(O)CCC5(C)C4CCC23C)c1` (stereo not given), the growth inhibition was 95.4% (active).

Regarding `CN(C)CC(C)(C)C(/C=C/c1ccccc1)=N\Nc1ccccc1`, the growth inhibition was 98.1% (active).

Consider `COC1(OC)C2(Cl)C(Cl)=C(Cl)C1(Cl)C1C2C2CC1(C(=O)O)c1ccccc12` (stereo not given), for which the growth inhibition was 92% (active).

For the compound `NC(N)=N/N=C(\c1ccc(F)cc1)c1ccc(C(F)(F)F)cc1`, the growth inhibition was 72.6% (active).

As for `O=C1CC(c2ccccc2Cl)C(c2ccccc2Cl)C1` (stereo not given), the growth inhibition was 97.5% (active).

Turning to `O=C(Cl)c1ccc(N=Nc2ccccc2)cc1`, the growth inhibition is 69.5% (inactive).

`O=[N+]([O-])c1ccccc1N=Nc1c(O)[nH]c2ccc(S(=O)(=O)O)cc12`: the growth inhibition is 97.7% (active).

Turning to `Cc1ccccc1N=NC(C(=O)c1ccccc1)C(=O)c1ccccc1`, the growth inhibition was 93.2% (active).

For the compound `CCCCC(CC)(COC(C)=O)COC(C)=O`, the growth inhibition is 7% (inactive).

Turning to `NCCOB(c1ccccc1)c1ccccc1`, the growth inhibition is 53.1% (inactive).

In the case of `O=C(Nc1ccccc1C(=O)O)c1ccccc1`, the growth inhibition is 44% (inactive).

With `O=[N+]([O-])c1ccc(Sc2c3ccccc3nc3ccccc23)nc1`, the growth inhibition is 98.3% (active).

With `Cc1oc2c(c1C(=O)c1ccccc1)C(=O)c1ccccc1C2=O`, the growth inhibition is 88.2% (active).

Consider `OC1(c2ccccc2)CCN(c2c3ccccc3nc3ccccc23)CC1`, for which the growth inhibition was 98.9% (active).

Another assay is described as follows: NCI Yeast Anticancer Drug Screen. Data for the mec2-1 strain (AID 157). The following applies: S. cerevisiae mec2-1 strain, at 5.0 µM (retest, dose inferred, filed as 0.5), stronger effect = higher value. Summed up:
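mec2-1 yeast strain, carrying an alteration in DNA damage repair or cell cycle control, was exposed to compounds; growth inhibition was measured relative to vehicle-treated controls.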
On to `COc1ccc(C(=O)[O][Sn]([c]2ccccc2)([c]2ccccc2)[c]2ccccc2)c(OC)c1OC`, for which the growth inhibition was 100% (active).

In the case of `CCC(CC)C1(C(=O)OCCN(CC)CC)CCCCC1`, the growth inhibition was -1% (inactive).

As for `O=C1OC(=O)C2C1C1C(c3ccccc3)=C(c3ccccc3)C2(O)C2C(=O)OC(=O)C12` (stereo not given), the growth inhibition is 7% (inactive).

As to `C/C(=C/CC1CCC2C3=CCC4CC(O)CCC4(C)C3CCC12C)C(C)C(C)C` (stereo not given), the growth inhibition was -4% (inactive).

For the compound `CCC1(CC(=O)O)OCCc2c1[nH]c1c(C)c(Cl)ccc21` (stereo not given), the growth inhibition was 1% (inactive).

Regarding `CN(C)CCCSc1c2ccccc2nc2cccc([N+](=O)[O-])c12`, the growth inhibition was 0% (inactive).

Turning to `CC1OC(OP(=O)(OCc2ccccc2)OCc2ccccc2)C(OC(=O)c2ccccc2)C(OC(=O)c2ccccc2)C1I` (stereo not given), the growth inhibition was 33% (inactive).

On to `C#CC(CC(C)CC(C)(C)C)NC` (stereo not given), for which the growth inhibition is 2% (inactive).

Regarding `N#CCCN(CCC#N)Cc1cc(-c2ccccc2)ccc1O`, the growth inhibition is 1% (inactive).

Turning to `Cc1ccc(NC(=O)CCCC(=O)C(C#N)c2ccccc2C)cc1C` (stereo not given), the growth inhibition is -2% (inactive).

In the case of `C[C@H]1CC[C@@H]2[C@@H](C)[C@H]3[C@H](C[C@H]4[C@@H]5CC=C6C[C@@H](O)CC[C@]6(C)[C@H]5CC[C@]34C)N2C1`, the growth inhibition is 28% (inactive).

Consider `Cc1nc(-c2ccc(N=Cc3ccc(N(CCOS(C)(=O)=O)CCOS(C)(=O)=O)cc3)cc2)cs1`, for which the growth inhibition is -24% (inactive).

Regarding `COc1ccc2nc3cccc([N+](=O)[O-])c3c(NCCO)c2c1`, the growth inhibition was 78% (active).

Turning to `Oc1ccc(C2CCCCC2)cc1`, the growth inhibition is -4% (inactive).

`CCCCCc1cc(Cl)cc(Cl)c1O`: the growth inhibition was -23% (inactive).

For the compound `C=C1C(=O)OC2/C=C(\C(=O)O)CC/C=C(\C)CC(OC(=O)/C=C(\C)CC)C12` (stereo not given), the growth inhibition was -5% (inactive).

On to `O/N=C(/Cc1nc2cc(Cl)c(Cl)cc2nc1C/C(=N/O)c1ccncc1)c1ccncc1`, for which the growth inhibition was 11% (inactive).

Take `Cc1cc(NC(=S)SCc2ccc3c(c2)OCO3)ccc1Br`: the growth inhibition was 28% (inactive).

`CN1C(=O)OC(C)(c2ccccc2)C1=O` (stereo not given): the growth inhibition was -2% (inactive).

Regarding `O=C1c2ccccc2C(=O)c2c1cccc2[N+](=O)[O-]`, the growth inhibition is 67% (inactive).

For `O=[N+]([O-])c1ccccc1Oc1ccc([N+](=O)[O-])c(C(F)(F)F)c1`, the growth inhibition is -2% (inactive).

As to `Cc1ccc(O)c(N=Nc2ccc(Cl)cc2)c1`, the growth inhibition is 4% (inactive).

As to `CC(C)Cc1cc2c(cc1O)CCC1C2CC[C@@]2(C)C1CC[C@@H]2O` (stereo not given in full), the growth inhibition is -17% (inactive).

Consider `CCOC(=O)CC1(C)C(=O)CCCC1=O`, for which the growth inhibition is -2% (inactive).

As for `OC(c1cc(-c2ccc(Cl)cc2Cl)nc2ccccc12)C1CCCCN1` (stereo not given), the growth inhibition was -4% (inactive).

`COc1ccc(N=Cc2cc(Br)cc(Br)c2O)cc1.COc1ccc(N=Cc2cc(Br)cc(Br)c2O)cc1.[Co]`: the growth inhibition was 80% (active).

In the case of `Cc1ccc[n+](CC(=O)C2CCC3C4CC=C5CC(O)CCC5(C)C4CCC23C)c1` (stereo not given), the growth inhibition was 1% (inactive).

For the compound `CN(C)CC(C)(C)C(/C=C/c1ccccc1)=N\Nc1ccccc1`, the growth inhibition is 0% (inactive).

For the compound `COC1(OC)C2(Cl)C(Cl)=C(Cl)C1(Cl)C1C2C2CC1(C(=O)O)c1ccccc12` (stereo not given), the growth inhibition is 23% (inactive).

For `NC(N)=N/N=C(\c1ccc(F)cc1)c1ccc(C(F)(F)F)cc1`, the growth inhibition is -3% (inactive).

With `O=C1CC(c2ccccc2Cl)C(c2ccccc2Cl)C1` (stereo not given), the growth inhibition was -6% (inactive).

Turning to `O=C(Cl)c1ccc(N=Nc2ccccc2)cc1`, the growth inhibition was -1% (inactive).

For the compound `O=[N+]([O-])c1ccccc1N=Nc1c(O)[nH]c2ccc(S(=O)(=O)O)cc12`, the growth inhibition is 36% (inactive).

Turning to `Cc1ccccc1N=NC(C(=O)c1ccccc1)C(=O)c1ccccc1`, the growth inhibition was -14% (inactive).

As for `CCCCC(CC)(COC(C)=O)COC(C)=O`, the growth inhibition is 1% (inactive).

`NCCOB(c1ccccc1)c1ccccc1`: the growth inhibition was 0% (inactive).

Regarding `O=C(Nc1ccccc1C(=O)O)c1ccccc1`, the growth inhibition was 2% (inactive).

For `O=[N+]([O-])c1ccc(Sc2c3ccccc3nc3ccccc23)nc1`, the growth inhibition is 82% (active).

Consider `Cc1oc2c(c1C(=O)c1ccccc1)C(=O)c1ccccc1C2=O`, for which the growth inhibition is 19% (inactive).

In the case of `OC1(c2ccccc2)CCN(c2c3ccccc3nc3ccccc23)CC1`, the growth inhibition was 3% (inactive).
